Bioassay records deposited in PubChem BioAssay by National Center for Advancing Translational Sciences (NCATS).
Sm TGR block: inhibitors of Schistosoma mansoni thioredoxin glutathione reductase. Q962Y6. purified TGR, DTNB reduction, TNB absorbance 405 nm. Potency, µM (top dose mostly 114 µM), usual class: inhibitors. hit rate 3% among 360,000. AID 485364; further: nearly all actives have a fitted effect of over 60% in size
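First, TGR (20 nM dispensed) and NADPH were mixed with compound. Second, a 15 min room-temperature incubation followed. Third, further NADPH and then DTNB were added to start the reaction. Finally, TNB absorbance was monitored kinetically.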
Marburg entry inh: blocks Marburg virus binding to or entry into cells | Marburg virus pseudotyped entry inhibition, cell reporter | Potency, µM (top dose mostly 37.8 µM), actives largely listed as inhibitors | hit rate 1.8% among 300,000; calls by dose curve; tested in HEK293 cells
LASV entry inh: blocks Lassa virus binding to or entry into cells | Lassa virus pseudotype entry inhibition, cell reporter | Potency, µM (series often up to 37.9 µM), usual class: inhibitors | hit rate 1.2% among 300,000; calls by dose curve; tested in HEK293 cells; further: nearly all actives have a fitted effect of over 50% in size
RE007 growth inh: less growth of the S. pombe RE007 Vpr strain; S. pombe RE007 Vpr strain, BacTiter-Glo ATP luminescence, 24 h; Potency, µM (titrated, usually from 92.2 µM), usual class: inhibitors; hit rate 0.21% among 360,000; active means well fitted falling curve with a large enough effect; inconclusive means small, poorly fitted or top-dose-only effect; inactive means no such curve, though single readings can be large or run the other way; further: nearly all actives have a fitted effect of over 50% in size
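Fission yeast RE007 carrying one integrated HIV-1 vpr copy, seeded at OD 0.01 in PMG+AL medium with 23 nL pinned compound. Grown 24 h at 30 degrees; viability read by BacTiter-Glo luminescence after 5 min.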
HCV inhibitor: inhibitors of hepatitis C virus infection. AID 651820. hit rate 3.4% among 340,000. Huh7.5.1 HCVcc-Cre infection, luciferase reporter, 44 h. Potency, µM (series often up to 41.8 µM), hits mostly inhibitors
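Reporter virus HCVcc-Cre (~0.5 moi) infects cells exposed to compound; seeding density 1,000 cells/well with 4 h settling beforehand. Luminescence, 15 sec read, taken 44 h post-infection following a 15 min RT substrate incubation.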
FMDV inh: blocks foot and mouth disease virus; FMDV antiviral cell-based qHTS; Potency, µM (doses to about 57.9 µM), actives largely listed as inhibitors; hit rate 1.2% among 410,000; AID 1159524; calls by dose curve; tested in HEK293T cells; further: read-out not given here; nearly all actives have a fitted effect of over 45% in size
Numbers stand for hits. A selection: hits, their analogues and other compounds. The true share with any hit is near 7.2%. Unless noted, the call rests on the fitted dose curve; in most records, active means well fitted curve in the direction sought with a large enough effect; inconclusive means small, poorly fitted or top-dose-only effect, or another doubt; inactive means no such curve, though single readings can be large; an effect the other way counts as inactive or inconclusive.

Results for COc1ccc2[nH]cc(C(=O)CN(C)C)c2c1 ?
RE007 growth inh: inactive; HCV inhibitor: inactive; FMDV inh: inactive

How did Cc1nc2c(c(C)nn2-c2ccccc2)c(C)c1CCC(=O)Nc1ccccc1 do in these assays?
Sm TGR block: inactive; Marburg entry inh: inactive; LASV entry inh: inactive; FMDV inh: inactive

What do the screens show for `Cc1nc2cc(NC(=O)[C@@H]3C[C@@H](Sc4ccccn4)CN3Cc3cccc(Cl)c3)ccc2s1`?
FMDV inh: inactive

What do the screens show for `Cc1ccc(C(=O)c2sc(Nc3ccc(F)cc3)nc2N)c(C)c1`?
Sm TGR block: inactive; LASV entry inh: inactive; FMDV inh: inactive

How did O=C(Nc1ccc(CN2CCOCC2)cc1)c1ccc(Br)cc1 do in these assays?
Sm TGR block: inactive; RE007 growth inh: inactive; HCV inhibitor: inconclusive; FMDV inh: inactive

How did CCOc1cc(NC(=O)c2ccco2)c(OCC)cc1NC(=O)COc1ccccc1C do in these assays?
Marburg entry inh: inconclusive; LASV entry inh: inactive; RE007 growth inh: inactive; HCV inhibitor: inconclusive; FMDV inh: inactive

Results for COCCSc1ccccc1C(=O)Nc1cc([N+](=O)[O-])ccc1OC ?
RE007 growth inh: inactive; HCV inhibitor: 7.9µM; FMDV inh: inactive

What do the screens show for `CC[C@]1(C(=O)OC)[C@H]2C(=O)N(C)C(=O)[C@H]2[C@H]2CN=C(SCc3ccc(Cl)cc3)N21`?
RE007 growth inh: inactive; HCV inhibitor: inactive; FMDV inh: inactive

What do the screens show for `Cc1ccc2cc(COC(=O)c3ccco3)c(=O)[nH]c2c1`?
Sm TGR block: 45µM; Marburg entry inh: inactive; LASV entry inh: inactive; RE007 growth inh: inactive; HCV inhibitor: inactive; FMDV inh: inactive

What do the screens show for `CC(=O)Nc1cccc(NC(=O)c2cc(-c3cccnc3)nc3ccc(Cl)cc23)c1`?
Marburg entry inh: inconclusive; LASV entry inh: inconclusive; RE007 growth inh: inactive; HCV inhibitor: inconclusive; FMDV inh: inconclusive

Results for NC(=O)[C@@H]1[C@@H]2C(=O)N(c3ccc(F)cc3)C(=O)[C@@H]2[C@H]2C=Cc3ccccc3N21 ?
Sm TGR block: 32µM; Marburg entry inh: inconclusive; LASV entry inh: inactive; RE007 growth inh: inactive; HCV inhibitor: inactive; FMDV inh: inactive

Results for O=C(c1ccco1)N1CCN(C(=O)C2CCCc3c2[nH]c2ccc(Cl)cc32)CC1 (stereo unspecified) ?
Sm TGR block: inactive; Marburg entry inh: 2.82µM; LASV entry inh: 4.47µM; RE007 growth inh: inactive; HCV inhibitor: inconclusive; FMDV inh: inactive

Results for Cc1[nH]c(=O)[nH]c(=O)c1/C=N/NC(=O)[C@@H](NC(=O)OC(C)(C)C)C(C)C ?
Sm TGR block: 35.5µM; Marburg entry inh: inactive; LASV entry inh: inactive; RE007 growth inh: inactive; HCV inhibitor: inactive; FMDV inh: inactive

Results for Cc1cnnn1-c1ccc(C(=O)CCl)cc1 ?
Sm TGR block: 5.6µM; Marburg entry inh: inactive; LASV entry inh: inactive; RE007 growth inh: inactive; HCV inhibitor: inactive; FMDV inh: inconclusive

Results for Cc1ccccc1CNc1ncnc2c1ncn2[C@@H]1O[C@@H](CO)[C@H](O)[C@@H]1O ?
Marburg entry inh: inactive

What do the screens show for `Cc1nn(-c2cccc(Cl)c2)c2nc(-c3ccncc3)cc(C(=O)N3CCOCC3)c12`?
Sm TGR block: inactive; Marburg entry inh: inactive; LASV entry inh: inconclusive; RE007 growth inh: inactive; HCV inhibitor: 7.9µM; FMDV inh: inconclusive

How did O=C(NC1CCCCC1)c1nn2c(C(F)(F)F)cc(-c3ccco3)nc2c1Br do in these assays?
Sm TGR block: 25.1µM; Marburg entry inh: inactive; LASV entry inh: inactive; RE007 growth inh: inactive; HCV inhibitor: inactive; FMDV inh: inactive

Results for CS(=O)(=O)N(CC(=O)N1CCN(Cc2ccc3c(c2)OCO3)CC1)Cc1ccc(Cl)cc1 ?
Sm TGR block: inactive; Marburg entry inh: inactive; LASV entry inh: 9.2µM; RE007 growth inh: inactive; HCV inhibitor: 13µM; FMDV inh: inconclusive

How did CC(C)(C)c1ccc(C(=O)Nc2ccc(Cl)cc2)cc1 do in these assays?
Sm TGR block: inactive; Marburg entry inh: inconclusive; LASV entry inh: inconclusive; RE007 growth inh: inactive; HCV inhibitor: inactive; FMDV inh: inactive

What do the screens show for `O=C(Nc1ccc2ccccc2c1)C(c1ccccc1)C1CCCC1` (stereo unspecified)?
Sm TGR block: inactive; Marburg entry inh: inconclusive; LASV entry inh: 2.59µM; RE007 growth inh: inactive; HCV inhibitor: inconclusive; FMDV inh: inactive

What do the screens show for `O=C(NC(=O)c1ccccc1O)c1ccc(C(F)(F)F)cc1`?
Sm TGR block: inactive; Marburg entry inh: inconclusive; LASV entry inh: inconclusive; RE007 growth inh: inactive; HCV inhibitor: inconclusive; FMDV inh: inactive

What do the screens show for `C=C1CCC[C@]2(C)C[C@H]3OC(=O)C(CN4CCCCC4CO)[C@H]3CC12` (stereo partly specified)?
Sm TGR block: inactive; Marburg entry inh: 11.2µM; LASV entry inh: inactive; RE007 growth inh: inconclusive; HCV inhibitor: inactive; FMDV inh: inconclusive

Results for Cc1ccccc1Cn1cc(S(=O)(=O)c2ccc(C(C)C)cc2)c(=O)c2cc3c(cc21)OCO3 ?
Marburg entry inh: inactive; LASV entry inh: inactive; RE007 growth inh: inactive; HCV inhibitor: 10µM; FMDV inh: inactive

What do the screens show for `CC(C)CC(=O)Nc1ccc(S(=O)(=O)N2CC3CC(C2)c2cccc(=O)n2C3)cc1` (stereo unspecified)?
Sm TGR block: inactive; Marburg entry inh: inconclusive; LASV entry inh: inactive; RE007 growth inh: inactive; HCV inhibitor: inactive; FMDV inh: inactive

What do the screens show for `Cc1ccc(S(=O)(=O)Nc2ccc3c(c2)CC(=O)N([C@H](C)CO)C[C@@H](C)[C@H](CN(C)S(=O)(=O)c2ccccc2)O3)cc1`?
RE007 growth inh: inactive; HCV inhibitor: inactive; FMDV inh: inactive

What do the screens show for `COc1ccc(-c2csc(Nc3cccnc3)n2)cc1`?
Sm TGR block: inactive; Marburg entry inh: inactive; LASV entry inh: inactive; RE007 growth inh: inactive; HCV inhibitor: 10µM; FMDV inh: inactive

Results for COc1ccc2cc(CN(Cc3ccco3)Cc3nnnn3C3CCCCC3)c(=O)[nH]c2c1 ?
Sm TGR block: inactive; Marburg entry inh: inconclusive; LASV entry inh: inconclusive; RE007 growth inh: inactive; HCV inhibitor: inconclusive; FMDV inh: inactive

Results for C=C(C)CCN1C(=O)NC(c2ccccc2)C(C(C)=O)=C1C (stereo unspecified) ?
Marburg entry inh: inactive; LASV entry inh: inconclusive

Results for CCOC(=O)c1c(NC(=O)CN2CCN(S(=O)(=O)c3cc(Cl)ccc3Cl)CC2)sc(C(=O)N(C)C)c1C ?
RE007 growth inh: inactive; HCV inhibitor: 11µM; FMDV inh: inconclusive

What do the screens show for `Cc1nc2ccccn2c1C(=O)N/N=C/c1cc(C)n(-c2ccc(Br)cc2)c1C`?
Sm TGR block: inactive; Marburg entry inh: inconclusive; LASV entry inh: inactive; RE007 growth inh: inactive; HCV inhibitor: 4µM; FMDV inh: inconclusive

Results for O=C(Nc1ccc(CN2CCOCC2)cc1)c1ccc(Cl)cc1 ?
Sm TGR block: inactive; RE007 growth inh: inactive; HCV inhibitor: inactive; FMDV inh: inactive

What do the screens show for `CCOC(=O)c1ccc(NS(=O)(=O)c2cc(-c3onc(C)c3C)ccc2C)cc1`?
Sm TGR block: inactive; LASV entry inh: inactive; FMDV inh: inactive

What do the screens show for `Cn1cc(C(=O)N2CCN(c3cccc(Cl)c3)CC2)c(=O)c2cc(S(=O)(=O)N3CCCC3)ccc21`?
Sm TGR block: inactive; Marburg entry inh: inactive; LASV entry inh: inactive; FMDV inh: inactive

How did Cc1ccc(-c2nc(C)c(CCNC(=O)c3cccs3)s2)cc1 do in these assays?
Sm TGR block: inactive; LASV entry inh: inactive; FMDV inh: inactive
